The whole screen tested about 140,000 compounds, of which about 4,300 (3.1%) were called active. Inconclusive results (about 21%) are left out.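 The calls were made as follows: active = readout at or below -70, meaning at least 70% loss of cells showing the perinucleolar compartment, a nuclear body marking cancer cells; inconclusive = readout between -30 and a set limit; inactive = the rest.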 What follows is part of a selection rich in actives, with near analogues and random picks from the rest.
test: High Content Assay for Compounds that inhibit the Assembly of the Perinucleolar Compartment; conditions: PC3M PTB-GFP, PNC prevalence imaging, 16 h; at 10 µM; hits give low values;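 also: plate controls were DMSO wells for no effect and camptothecin positive control wells for full effect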
How it was run: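 PC3M cells stably expressing PTB-GFP, 750–1000 cells/well, treated 16 h at 37 °C with compound (23 nl of library stock), in duplicate. After paraformaldehyde fixation and Hoechst stain, imaged at 20x; PNC prevalence scored by image analysis.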

Compound | activity change (PNC), negative = inhibition
CCOc1ccccc1C1C(C(=O)OC)=CN(C)C=C1C(=O)OC | 3.14% (inactive)
CCOC(=O)c1c(NC(=O)CCl)sc(C(=O)N(CC)CC)c1C | 4.89% (inactive)
Cc1cccc(NC(=O)c2sc(-c3ccccc3)nc2-c2ccc([N+](=O)[O-])cc2)c1 | -100% (active)
Cc1ccccc1Nc1nc(N)nc(CSc2ccccc2)n1 | -3.06% (inactive)
CC(C)CCN1C(=O)c2ccc(C(=O)Nc3cccc(S(N)(=O)=O)c3)cc2C1=O | -6.14% (inactive)
CN(c1ccccc1)c1nc(N)c([N+](=O)[O-])c(NCc2ccco2)n1 | 22% (inactive)
O=C(Nc1ccccc1)c1ccc2c(c1)OCO2 | 16.1% (inactive)
COc1ccc(S(=O)(=O)N2CCN(C(=O)c3cccs3)CC2)cc1OC | -15.3% (inactive)
CCOC(=O)C1=C(C)NC(=S)NC1c1cccs1 (centres undefined) | -93.3% (active)
O=C(CNC(=O)Cc1ccccc1)NCC(=O)OCC(=O)c1ccccc1Cl | 90.5% (inactive)
Cc1cc(C(=O)COc2ccccc2[N+](=O)[O-])c(C)n1-c1cccc(S(=O)(=O)N2CCOCC2)c1 | 101% (inactive)
CCc1cccc(C)c1NC(=O)COC(=O)Cc1ccsc1 | -6% (inactive)
O=C(N/N=C/c1ccc(Br)o1)c1cncc(Br)c1 | -10.5% (inactive)
COc1ccccc1N1CCN(C(=O)c2c(-c3c(Cl)cccc3Cl)noc2C)CC1 | -86.9% (active)
CCOC(=O)c1ccc(NC(=O)CSc2nnc(COc3ccccc3OC)n2C)cc1 | -83.9% (active)
O=C(Nc1cccc(F)c1)c1ccc(S(=O)(=O)N2CCCC2)cc1 | 8.69% (inactive)
CCCSC(=S)NC1CCS(=O)(=O)C1 (centres undefined) | -6.42% (inactive)
CCC(CC)NC(=O)/C=C/c1cccc([N+](=O)[O-])c1 | -18.8% (inactive)
COc1ccc(/C=C(\C#N)C(=O)NCCCn2ccnc2)cc1 | 60.5% (inactive)
CC(C)(C)NC(=O)c1cccc(NC(=O)Cc2ccc(Br)cc2)c1 | -14.3% (inactive)
Cc1ccc(-n2c(SCC(=O)Nc3ncc(Cl)cc3Cl)nc3ccccc32)cc1 | -115% (active)
COc1cccc2c(O)cc(=O)n(C)c12 | 3.35% (inactive)
CCCCN(CC)C(=O)c1ccccc1Oc1ccccc1 | 6.14% (inactive)
COc1cc2c(cc1NC(=O)CN1CCN(S(=O)(=O)c3ccc(F)cc3)CC1)oc1ccccc12 | -22.6% (inactive)

Compound | activity change (PNC), negative = inhibition
O=C(COC(=O)/C=C/c1cccc(Cl)c1)NCCc1ccccc1 | -23.6% (inactive)
O=C(Cc1ccccc1)Nc1cccc(C(=O)N/N=C/c2ccco2)c1 | -20.1% (inactive)
CCOc1ccc(C(=O)Nc2nccs2)cc1[N+](=O)[O-] | 8% (inactive)
Cc1cc(C(F)(F)F)nn1-c1nc(-c2ccco2)cc(C(F)(F)F)n1 | -13% (inactive)
CCn1c(SCC(=O)Nc2ccccc2F)nc2c(c1=O)SC(C)C2 (centres undefined) | -100% (active)
COCCNC(=O)c1ccccc1NS(=O)(=O)c1ccc(C)c([N+](=O)[O-])c1 | 33% (inactive)
COc1ccc(/C(C)=N/Nc2cc(C(F)(F)F)ccc2Cl)c(OC)c1 | -13.2% (inactive)
O=C(N/N=C\c1ccc(Br)cc1)c1ccc(Cn2cccn2)o1 | -11.4% (inactive)
CN(c1ccc(C(=O)N2CCc3ccccc3C2)cc1)S(C)(=O)=O | -100% (active)
COc1ccc(C2CC(c3ccccc3)=NN2C(=O)c2ccc(Cl)c([N+](=O)[O-])c2)cc1 (centres undefined) | 27.8% (inactive)
COc1ccc(CC(=O)Nc2ccc(C(=O)NC(C)(C)C)cc2)cc1 | -85% (active)
COc1ccccc1N1CCN(C(=O)C(=O)N/N=C/c2ccccc2F)CC1 | -114% (active)
O=C(NC(CC(=O)N1CCN(c2ccccc2)CC1)c1ccccc1)c1ccccc1Cl (centres undefined) | -9.01% (inactive)
CCCCNc1nc2c(c(=O)n(C)c(=O)n2C)n1Cc1cccc(OC)c1 | -17.3% (inactive)
COc1ccccc1C(=O)N1CC2(C)CC1CC(C)(C)C2 (centres undefined) | -20.8% (inactive)
C=CCNC(=S)NNC(=O)c1ccc(Br)o1 | -23.4% (inactive)
CCCCN(CC)C(=O)c1ccc2c(c1)OCO2 | 21.9% (inactive)
Cc1cc(Nc2ccccc2)n(C(=O)c2ccc(N)cc2)n1 | -86.2% (active)
Cc1ccc(C(=O)OCc2nc(N)nc(Nc3ccccc3C)n2)cc1 | -25% (inactive)
CC(=O)Nc1ccc(N2CCOCC2)c(C(=O)Nc2cccc(C)c2)c1 | -7.92% (inactive)
Cn1nnnc1SCC(=O)Nc1ccccc1C(=O)NC1CC1 | -17.1% (inactive)
COc1ccc(Br)cc1C(=O)Nc1cccc(C)c1C | -16.5% (inactive)
CCc1ccc(NC(=O)C(C)OC(=O)/C=C/c2cccc([N+](=O)[O-])c2)cc1 (centres undefined) | 10.2% (inactive)
O=C(Nc1ccc([N+](=O)[O-])cc1)C1(c2ccccc2)CCOCC1 | 5.8% (inactive)

Compound | activity change (PNC), negative = inhibition
Cc1cccc(N=C2NN=C(c3c[nH]c4ccccc34)CS2)c1 | 57.4% (inactive)
Cn1c(=O)c2c(nc(SCC(=O)Nc3ccccc3N3CCCCC3)n2C)n(C)c1=O | -26.8% (inactive)
COc1ccc(C(=O)CN(C(=O)c2ccc(Cl)cc2)N2C(=O)c3ccccc3C2=O)cc1 | -9.88% (inactive)
C=CCn1c(SCc2c(C(=O)OC)sc(N)c2C(=O)OC)nnc1-c1ccc(Cl)cc1 | 7.94% (inactive)
CC(C)c1ccc(N2CC(C(=O)Nc3nccs3)CC2=O)cc1 (centres undefined) | 21.8% (inactive)
CNC(=O)NC(=O)C(OC(=O)c1cccc(S(=O)(=O)N2CCCCC2)c1)c1ccccc1 (centres undefined) | -3.58% (inactive)
COc1ccc(C(=O)COC(=O)c2ccc3ccccc3n2)cc1 | -89.8% (active)
COc1cc2c(cc1OC)C(=O)NCC(C)(C)O2 | 47.7% (inactive)
COc1ccc(C2COC(=O)C2=N)c(NC(=O)c2ccccc2)c1 (centres undefined) | -25.6% (inactive)
CCCC(=O)C1CCN(Cc2ccccc2)CC1 | -25.7% (inactive)
Cc1nonc1NC(=O)c1ccccc1Br | -15.2% (inactive)
NC(=O)COc1ccc2c3c(c(=O)oc2c1)CCCCC3 | -10.3% (inactive)
O=C(CCc1ccc(S(=O)(=O)N2CCOCC2)cc1)NN=C1CCCCCCC1 | -25.6% (inactive)
O=C(c1ccc2c(c1)OCO2)N1CCN(C(=O)c2ccco2)CC1 | 54.5% (inactive)
O=C1NC(c2ccccc2)=NC1(Nc1ccccn1)C(F)(F)F (centres undefined) | 23.3% (inactive)
Cc1ccccc1OCC(=O)Nc1nc(C)c(C(=O)N(C)C)s1 | -15.1% (inactive)
CCCCOc1ccc(NC(=O)[C@@H]2CCCN2C(=O)C2CCN(S(=O)(=O)c3ccc(C)cc3)CC2)cc1 | 7.21% (inactive)
Cc1cc(C)c(C2C3=C(Nc4c2c(C)nn4-c2ccccn2)c2ccccc2C3=O)c(C)c1 (centres undefined) | -28.9% (inactive)
Cc1cccc(NC(=O)C2CC(=O)OC23CCCC3)c1 (centres undefined) | -100% (active)
Cc1cc(NC(=O)Nc2ccccc2)n(-c2ccccc2)n1 | 15.1% (inactive)
Cc1ccc(NC(=S)NCc2ccccc2Cl)c(C)c1 | 22.9% (inactive)
Cc1ccc(S(=O)(=O)N2CCCC2C(=O)OCc2nc3sc(C)c(C)c3c(=O)[nH]2)cc1 (centres undefined) | 7.12% (inactive)
Cc1ccc(NC(=S)NC(=O)c2ccc(-c3ccccc3)cc2)c(C)c1 | 6.22% (inactive)
CCOc1ccc(OCC)c(-c2c(=O)n(OCc3ccc(Cl)cc3)c3ccccc3[n+]2[O-])c1 | 60.4% (inactive)

Compound | activity change (PNC), negative = inhibition
Cc1ccc(NN=C2C(=O)OC(C)(C)OC2=O)c(C)c1 | 57.8% (inactive)
O=C(Oc1ccccc1C(=S)N1CCCCC1)c1cc([N+](=O)[O-])cc([N+](=O)[O-])c1 | -100% (active)
C/C(=N\NC(=O)c1ccc(CSc2nc(C)cc(C)n2)cc1)C1CCCCC1 | 28.4% (inactive)
COC(=O)c1ccc(Cc2ccccc2)o1 | 13.6% (inactive)
NC1=NC(=O)C(Cc2cccc(Cl)c2)S1 (centres undefined) | 22.5% (inactive)
Cc1cc(OCCN2CCCC2)cc(C(C)C)c1 | 0% (inactive)
COC(=O)Cc1ccc(NC(=S)NCc2ccccc2)cc1 | -25.7% (inactive)
CCCCOc1ccc(Cl)cc1CSc1nncn1N | -89.7% (active)
NS(=O)(=O)c1cc(C(=O)NCCOc2ccccc2)c(Cl)cc1Cl | -9.28% (inactive)
O=C(c1ccc(-n2cnnn2)cc1)N1CCN(C(c2ccccc2)c2ccccc2)CC1 | -100% (active)
Cc1ccc(N2CCN(c3ccc(C)cc3)C2c2ccccn2)cc1 | -81.6% (active)
COc1ccc(C(=O)NNC(=S)NC(=O)c2ccccc2[N+](=O)[O-])cc1 | -4% (inactive)
CCOC(=O)C1C(=O)NCC1c1ccccc1 (centres undefined) | -16.9% (inactive)
COc1ccc(OCC(=O)Nc2nnc(-c3ccco3)s2)cc1 | -113% (active)
C=CCNCCCCOc1ccccc1 | -6.05% (inactive)
COc1ccc(-n2c(C)cc(C(=O)CN3C(=O)NC4(CCc5ccccc54)C3=O)c2C)cc1 (centres undefined) | -15% (inactive)
CC1=C(C(=O)Nc2ccccc2)C(c2ccco2)C(C#N)=C(SCC(N)=O)N1 (centres undefined) | -15.2% (inactive)
CCCCCOc1ccc(CSC2=NCCN2)cc1[N+](=O)[O-] | -84.7% (active)
O=C(CN1CCN(C2CCCCC2)CC1)Nc1ccccc1N1CCCCC1 | -8.13% (inactive)
CCCCOc1ccc(C(=O)N/C(=C/C=C/c2ccccc2)C(=O)N2CCOCC2)cc1 | -12.2% (inactive)
CCOC(=O)C1CCN(Cc2coc3ccc(Cl)cc3c2=O)CC1 | -80.9% (active)
CCOc1ccc(S(=O)(=O)N(CC(=O)NCC(F)(F)F)Cc2ccco2)cc1 | 52.1% (inactive)

Reference: PubChem BioAssay AID2417 (National Center for Advancing Translational Sciences (NCATS), 2010)
